Experimental data: PubChem BioAssay (NCI)
Values joined by “and” are separate entries in the source; they are usually repeats but may differ in a detail not shown here. Equal entries are not always repeated. About 79,000 compounds went through this panel and 15% of them were active in at least one assay; those are over-represented in the sample as a whole. Active and inactive are the calls of the source. Rule as the data show it: active = growth inhibition above about 70%; inactive = the rest.

Legend:
[1] = NCI Yeast Anticancer Drug Screen. Data for the rad52 strain (AID 147);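 also: 0% = growth of vehicle-treated control cultures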; details: S. cerevisiae rad52 mutant growth inhibition, hits give high values
Outline: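 Inhibition of yeast growth, referenced to vehicle controls, was the measured output for a strain with defective DNA damage repair.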

[2] = NCI Yeast Anticancer Drug Screen. Data for the wt1 strain (AID 149);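 also: 0% = growth of vehicle-treated wt1 cultures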; details: S. cerevisiae wt1 strain (SPY 50644) growth inhibition, hits give high values
Outline: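 wt1 strain grown with compound or vehicle; inhibition taken from the growth difference.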

[3] = NCI Yeast Anticancer Drug Screen. Data for the rad50EPP+ strain (AID 151);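 also: 0% = growth of vehicle-treated control cultures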; details: S. cerevisiae rad50 mutant strain, hits give high values
Outline: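 Genetically defined yeast (rad50EPP+, DNA damage repair alteration) is grown with compound, and inhibition of growth is expressed relative to vehicle-treated controls.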

[4] = NCI Yeast Anticancer Drug Screen. Data for the mgt1 strain (AID 153); details: S. cerevisiae mgt1 mutant growth inhibition, hits give high values
Outline: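 In the mgt1 strain, test compounds were added and growth inhibition was determined relative to vehicle-treated controls.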

[5] = NCI Yeast Anticancer Drug Screen. Data for the rad50 strain (AID 155);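 also: 0% = growth of vehicle-only cultures of the same strain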; details: S. cerevisiae rad50 strain growth inhibition, hits give high values
Outline: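 DNA repair mutant yeast, compound exposure, growth read-out; inhibition is taken relative to vehicle.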

[6] = NCI Yeast Anticancer Drug Screen. Data for the mec2-1 strain (AID 157); details: S. cerevisiae mec2-1 strain, hits give high values
Outline: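 Each compound was tested on mec2-1 yeast, a strain altered in DNA damage repair or cell cycle control. Growth inhibition is reported relative to vehicle.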

[7] = NCI Yeast Anticancer Drug Screen. Data for the rad14 strain (AID 159);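 also: 0% = growth of vehicle-treated control cultures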; details: S. cerevisiae rad14 strain growth inhibition, hits give high values
Outline: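 DNA repair-defective yeast, compound-exposed; % growth inhibition derived by comparison with vehicle-treated controls.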

[8] = NCI Yeast Anticancer Drug Screen. Data for the sgs1 mgt1 strain (AID 161);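 also: 0% = growth of cultures given vehicle only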; details: S. cerevisiae sgs1 mgt1 strain, hits give high values
Outline: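 Read-out: growth inhibition vs vehicle controls. Cells: mutant yeast strain deficient in DNA damage repair.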

[9] = NCI Yeast Anticancer Drug Screen. Data for the CLN2oe strain (AID 163);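 also: 0% = growth of vehicle-only control cultures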; details: S. cerevisiae CLN2oe strain, hits give high values
Outline: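 First, the altered yeast strain was treated with each compound; second, its growth was measured; finally, inhibition was derived by comparison with vehicle controls.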

[10] = NCI Yeast Anticancer Drug Screen. Data for the cln2 rad14 strain (AID 165);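 also: 0% = growth equal to vehicle treated cultures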; details: S. cerevisiae cln2 rad14 strain, hits give high values
Outline: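 Test compounds were added to cln2 rad14 yeast cultures; inhibition of growth was then determined by comparison with vehicle treatment.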

[11] = NCI Yeast Anticancer Drug Screen. Data for the bub3 strain (AID 167); details: S. cerevisiae bub3 mutant strain, hits give high values
Outline: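 In this screen, a yeast mutant lacking normal mitotic checkpoint function is challenged with compound. Relative growth versus vehicle gives the inhibition value.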

[12] = NCI Yeast Anticancer Drug Screen. Data for the wt2 strain (AID 169);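 also: 0% = growth of vehicle-treated yeast cultures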; details: S. cerevisiae wt2 strain growth inhibition, hits give high values
Outline: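 The panel's yeast strains carry defined changes in DNA repair or cell cycle genes. Each strain is grown with compound, and growth loss is scored relative to vehicle.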

[13] = NCI Yeast Anticancer Drug Screen. Data for the mlh1 strain (AID 171);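 also: 0% = growth of vehicle-treated control cultures of the same strain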; details: S. cerevisiae mlh1 strain growth inhibition, hits give high values
Outline: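 Inhibition values reflect reduced yeast growth in the presence of compound, referenced to vehicle controls, using a strain chosen for its alteration in DNA repair or cell cycle control.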

[14] = NCI Yeast Anticancer Drug Screen. Data for the sgs1 strain (AID 173);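 also: 0% = growth of vehicle-only control cultures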; details: S. cerevisiae sgs1 mutant, hits give high values
Outline: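 Vehicle-treated cultures served as reference for growth inhibition of a yeast strain altered in DNA damage repair or cell cycle control after compound exposure.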

[15] = NCI Yeast Anticancer Drug Screen. Data for the mlh1 rad18 strain (AID 175); details: S. cerevisiae mlh1 rad18 strain growth inhibition, hits give high values
Outline: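 Inhibition values reflect reduced growth of mutant yeast versus vehicle-treated controls following compound exposure; the mutations affect DNA damage repair.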

[16] = NCI Yeast Anticancer Drug Screen. Data for the rad18 strain (AID 177); details: S. cerevisiae rad18 mutant growth inhibition, hits give high values
Outline: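 Steps: expose repair-mutant yeast to compound; measure growth; express as inhibition relative to vehicle control.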

[17] = at 5.0 µM (retest, dose inferred, filed as 0.5)
[18] = at 50.0 µM (retest, dose inferred, filed as 5.0)

Measured: growth inhibition

O=S(=O)(O)/C(=C\c1ccccc1)c1ccccc1 (tested in a mixture with another compound)
active: [11]; [17] 97% | [11]; [18] 95%
inactive: [1]; at 1.2 µM -3% | [1]; at 3.7 µM -2% | [1]; at 11.0 µM -6% | [1]; at 33.0 µM -5% | [1]; at 100.0 µM -8% | [2]; at 1.2 µM 1% | [2]; at 3.7 µM 0% | [2]; at 11.0 µM 1% | [2]; at 33.0 µM 0% | [2]; at 100.0 µM -1% | [3]; at 1.2 µM -3% | [3]; at 3.7 µM -2% | [3]; at 11.0 µM -3% | [3]; at 33.0 µM -3% | [3]; at 100.0 µM 3% | [4]; at 1.2 µM 0% | [4]; at 3.7 µM -1% | [4]; at 11.0 µM -1% | [4]; at 33.0 µM -2% | [4]; at 100.0 µM -2% | [5]; at 1.2 µM 0% | [5]; at 3.7 µM -5% | [5]; [17] 15% | [5]; at 11.0 µM 1% | [5]; at 33.0 µM -5% | [5]; [18] 15% | [5]; at 50.0 µM -10.3% and -8% and 14.8% | [5]; at 100.0 µM -4% | [6]; at 1.2 µM -3% | [6]; at 3.7 µM -2% | [6]; [17] 24% | [6]; at 11.0 µM -3% | [6]; at 33.0 µM -2% | [6]; [18] 24% | [6]; at 50.0 µM 2.1% and -4.7% and -21.4% | [6]; at 100.0 µM 10% | [7]; at 1.2 µM 0% | [7]; at 3.7 µM 0% | [7]; at 11.0 µM 2% | [7]; at 33.0 µM -7% | [7]; at 100.0 µM 3% | [8]; [17] 12% | [8]; [18] 3% | [8]; at 50.0 µM -28.2% and -11.8% and -14.2% | [9]; at 1.2 µM -3% | [9]; at 3.7 µM -1% | [9]; at 11.0 µM -5% | [9]; at 33.0 µM -7% | [9]; at 100.0 µM 2% | [10]; [17] 55% | [10]; [18] 23% | [10]; at 50.0 µM 28.4% and 15.9% and 9.35% | [11]; at 1.2 µM -11% | [11]; at 3.7 µM -6% | [11]; at 11.0 µM -30% | [11]; at 33.0 µM 19% | [11]; at 50.0 µM -19.1% and -0.25% and 3.5% | [11]; at 100.0 µM 1% | [12]; at 1.2 µM -2% | [12]; at 3.7 µM 0% | [12]; at 11.0 µM -4% | [12]; at 33.0 µM -2% | [12]; at 100.0 µM -2% | [13]; at 1.2 µM 0% | [13]; at 3.7 µM 2% | [13]; at 11.0 µM 1% | [13]; at 33.0 µM -22% | [13]; at 100.0 µM 10% | [14]; at 1.2 µM 0% | [14]; at 3.7 µM -1% | [14]; at 11.0 µM -2% | [14]; at 33.0 µM -5% | [14]; at 100.0 µM -4% | [15]; [17] 39% | [15]; [18] 4% | [15]; at 50.0 µM 8.8% and -6.15% and -15.1% | [16]; at 1.2 µM -2% | [16]; at 3.7 µM 2% | [16]; at 11.0 µM 5% | [16]; at 33.0 µM -5% | [16]; at 100.0 µM -11%
